From PubChem
Anthrax LF prot – Bacillus anthracis LF protease inhibitors, primary screen, biochemical, multiplex microsphere, MLPCN library; multiplex microsphere protease cleavage assay; Lethal factor (Bacillus anthracis), P15917; 360,000 tested, 0.12% active; inhibition, % at 10 µM; also: plate controls were buffer without enzyme for full effect and enzyme alone for no effect
Bead autofluor – flagged as autofluorescent in microsphere protease counterscreen; fluorescence intensity (concentration not given with the values); compound autofluorescence counterscreen, microsphere flow cytometry; active compounds read high; 360,000 tested, 3.1% active; in the data active = fluorescence intensity above about 16000; inconclusive = no clear call, values can overlap the other calls
BoNT-F LC inh – BoNT/F light chain protease inhibitors, primary screen, biochemical, flow cytometry, MLPCN library; 360,000 tested, 0.22% active; AID 588497, 2011; Multiplex microsphere protease cleavage assay; inhibition, % at 10 µM; in the data active = inhibition above about 35%, passing the limit was not always enough; inconclusive = no clear call, values can overlap the other calls; also: plate controls were buffer without enzyme for full effect and enzyme alone for no effect
BoNT A protease – BoNT/A light chain protease inhibitors, primary screen, biochemical, flow cytometry, MLPCN library; inhibition, % at 10 µM; AID 588499, 2011; 360,000 tested, 0.17% active; Botulinum neurotoxin type A light chain protease (Clostridium botulinum A str. ATCC 3502); multiplex microsphere protease substrate cleavage; also: plate controls were buffer without enzyme for full effect and enzyme alone for no effect
MazF activator – activators of E. coli MazEF toxin-antitoxin RNase, primary screen, biochemical, fluorescence, uHTS. Endoribonuclease toxin MazF (Escherichia coli (strain K12)), P0AE70. FAM/BHQ RNA-DNA oligo cleavage fluorescence, 5 h. activation, % at 20 µM. 350,000 tested, 0.32% active. AID 504720, 2011; in the data active = activation above about 50%
Target sequence (P0AE70 whole entry, looked up): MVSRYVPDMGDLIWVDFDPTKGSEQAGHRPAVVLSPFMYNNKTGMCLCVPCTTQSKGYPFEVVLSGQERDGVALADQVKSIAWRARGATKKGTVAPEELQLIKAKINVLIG
An asterisk follows results filed as active; ? = inconclusive; nt = no result shown. Compounds with a hit are over-represented: about 3.7% of the library has one in this group of screens. Rule as the data show it, unless noted: active = inhibition above about 30%; inconclusive = no clear call, values can overlap the other calls; inactive = below that.

SMILES	Anthrax LF prot	Bead autofluor	BoNT-F LC inh	BoNT A protease	MazF activator
O=[N+]([O-])c1ccc(O)c(/C=N/NC2=NS(=O)(=O)c3ccccc32)c1	1	2644	41*	6	-6
O=c1[nH]c(=O)n(Cc2ccc(F)cc2)c(O)c1C=NCCCn1ccnc1	-6	20628*	0	-1	-2
Cc1snc(S(=O)(=O)Cc2ccccc2Cl)c1C#N	-3	21018*	-1	-1	-3
CCOC(=O)C1=C(COC(=O)/C=C/c2ccco2)NC(=O)NC1C (stereo not drawn)	-5	5764	14	3	-3
Cc1ccc(OC(F)F)c(NC(=O)Nc2cccc(C(F)(F)F)c2)c1	-3	19099*	-4	1	22
C/C(=N\Nc1nnc(C)c(=O)[nH]1)C(=O)O	-6	23478*	-1	0	10
Cc1nc(SCC(=O)Nc2c(C)n(C)n(-c3ccccc3)c2=O)nc(C)c1C	3	2317	4	0	1
Cc1ccc2nc(SCC(=O)NCc3cccs3)c(C#N)cc2c1	-6	9212	-4	-1	3
CN1OC[C@@H]2CN(S(=O)(=O)c3ccccc3)[C@H](c3ccccc3Br)C[C@@H]21	-2	5504	1	1	nt
COC(=O)c1ccc(C(=O)OC)c(NS(C)(=O)=O)c1	-2	23033*	0	1	-7
Cc1ccc(C(C)C)c(OCC(=O)NNC(=O)Cc2ccc(S(=O)(=O)N3CCOCC3)s2)c1	3	3848	-4	0	-4
Cc1ccc(S(=O)(=O)N2CCN(C(=O)C3COc4ccccc4O3)CC2)cc1C (stereo not drawn)	-3	19329*	5	?	-2
Cc1ccc(C(=O)Nc2ccc(NC(=O)c3ccccc3Cl)c(C)c2)cc1	2	3920	6	0	10
Cc1cn([C@H]2C[C@H](O)[C@@H](CNCc3ccccc3OCCCN3CCOCC3)O2)c(=O)[nH]c1=O	-4	3776	-6	0	9
CSc1nnc([C@@H](N)Cc2ccccc2)o1	-8	15553	-2	1	6
Nc1nc(SCC(=O)O)[nH]c(=O)c1NC(=O)c1ccco1	-1	6914	-6	-2	2
C=CCn1c(O)c(N=Nc2ccccc2O)c2ccccc21	-7	4292	-10	0	311*
CCCc1cc(=O)oc2c3c(cc(OCC(=O)N4CCC(C(=O)O)CC4)c12)OC(C)(C)CC3	-7	5576	1	-1	nt
O=C(CNC(=O)c1cc(-c2ccccc2)nn1-c1ccccc1)Nc1ccccc1Br	0	3855	-2	1	-13
C#Cc1cccc(Nc2nc(NCc3ccccc3OC)nc3ccsc23)c1	-3	3717	-4	0	nt
O=c1oc2c(CN3CCCCC3)c(O)ccc2cc1-c1nc2ccccc2[nH]1	0	18384*	15	14	-14
CCCc1cc(=O)oc2cc(C)cc(OC(C)C(=O)NCc3ccncc3)c12 (stereo not drawn)	0	5565	4	0	16
C/C(CC(=O)Nc1cccc2c1CCCC2)=N\NC(=O)c1ccccc1N	-3	24027*	-4	?	-5
Cc1cccc(NC(=O)COc2ccccc2)c1	-1	26330*	-14	-11	0
O=C(Nc1ccc2c(c1)OCO2)c1ccc2c(c1)OCO2	-5	2457	-13	-1	-5
SMILES	Anthrax LF prot	Bead autofluor	BoNT-F LC inh	BoNT A protease	MazF activator
CC1(C(=O)NCc2cccs2)CCN1C(=O)Cc1ccc(Cl)cc1Cl (stereo not drawn)	6	3672	0	0	nt
COc1cc(Cl)c(C)cc1NC(=O)CN(C)C1CCS(=O)(=O)C1 (stereo not drawn)	nt	nt	nt	nt	2
COc1ccccc1NC(=O)c1csc2c1CCCC2	-4	19509*	1	?	-1
CC1Cc2ccccc2N1C(=O)CSc1nnc(-c2ccccc2)c(-c2ccccc2)n1 (stereo not drawn)	?	16388*	?	?	1
COc1ccc(CN2CCN(C(=O)c3cc(OC)c(OC)c(OC)c3)CC2)cc1OC	-4	22314*	6	?	5
CO/N=C/c1cc([N+](=O)[O-])ccc1Sc1ccc(C)cc1	-1	21195*	2	?	-9
CC(=O)c1ccc(NC(=O)C2CC(c3ccc(F)cc3)=NO2)cc1 (stereo not drawn)	-2	23509*	-3	-1	5
COc1ccc(C2C3=C(CC(C)(C)CC3=O)Oc3ncn(CC(C)C)c(=N)c32)cc1 (stereo not drawn)	0	3290	-1	-1	12
O=c1c2ccccc2sn1-c1nccs1	-4	4744	20	102*	-8
COc1ccc(NC(=O)CN(C)S(=O)(=O)c2ccc3c(c2)CCC(=O)N3)c(OC)c1	-7	5401	1	0	-4
CCc1nc(SCC(=O)NNC(=O)C2CCCCC2)c2ccccc2n1	-2	21748*	-8	?	-4
CCn1c(NCc2ccccn2)nc2ccccc21	2	3247	-13	-1	3
CNS(=O)(=O)c1ccc(CNC[C@H]2O[C@@H](n3ccc(N)nc3=O)[C@H](O)[C@@H]2O)cc1	-2	3928	-6	0	7
C=CCn1c(SCc2nc3ccccc3[nH]2)nnc1-c1ccc(OC)cc1	-1	20347*	-1	-2	1
O=C(CSc1nnc(CNC(=O)c2ccco2)o1)Nc1nc2ccccc2s1	-1	2083	2	0	5
CCCCC[C@H](C)N1C[C@H](COCc2ccccc2)Oc2cc(N3CCC[C@@H]3COC)ccc2S1(=O)=O	-1	5632	4	1	nt
CCOC(=O)N1CCC(NS(=O)(=O)c2ccc3c(c2)oc(=O)n3C)CC1	2	16773*	-1	2	-33
COc1ccc(CCn2c(C)cc3c(c2=O)C(c2ccncc2)C(C#N)=C(N)O3)cc1OC (stereo not drawn)	-3	3342	1	0	2
O=c1[nH]c(Nc2ccccc2Cl)cc2ccccc12	-4	4265	-2	0	5
